The values that follow come from PubChem BioAssay (NCATS).

Results filed as inconclusive are left out. Unmarked numbers belong to inactive results. Activity calls are given as the source filed them. Calls come from the whole dose curve; as a rule, active = well fitted curve in the direction sought with a large enough effect; inconclusive = small, poorly fitted or top-dose-only effect, or another doubt; inactive = no such curve, though single readings can be large; an effect the other way counts as inactive or inconclusive.

Assay [1] concerns the target Rap guanine nucleotide exchange factor 3 (Homo sapiens) (UniProt O95398). Briefly: Confirmatory qHTS for antagonist of cAMP-regulated guanine nucleotide exchange factor 3 (EPAC1) (AID 1645880). Note: nearly all actives have a fitted effect of over 55% in size. Note: potency is the fitted concentration of half-maximal effect. In a few lines: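 Nucleotide exchange uses 100 nM EPAC1, 250 nM RAP1B-BODIPY-GDP and 50 uM GDP, with compounds in a concentration-titration series. After 5 min at room temperature, fluorescence (480 nm ex/540 nm em) is read every 5 min for 30 min. Data are normalized to control ATA and DMSO.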
A general note: qHTS replaces the single test concentration by a dilution series.

For assay [2] the target is unchanged. Briefly: Confirmatory qHTS for agonist of cAMP-regulated guanine nucleotide exchange factor 3 (EPAC1) (AID 1645881).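 Note: EPAC1 catalysed release of BODIPY-GDP from Rap1B seen as fluorescence loss; 100% = effect of cAMP agonist control; nearly all actives have a fitted effect of over 75% in size.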
For assay [3], the target named is Rap guanine nucleotide exchange factor 4 (Homo sapiens) (UniProt Q8WZA2). Briefly: Confirmatory qHTS for agonist of cAMP-regulated guanine nucleotide exchange factor 4 (EPAC2) (AID 1645884).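 Note: nucleotide exchange releases bodipy-GDP from Rap1 and this lowers its fluorescence; % is set by controls: 0 for no effect and ±100 for the full control effect; nearly all actives have a fitted effect of over 65% in size.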
Assay [4] shares this target. Briefly: Confirmatory qHTS for antagonist of cAMP-regulated guanine nucleotide exchange factor 4 (EPAC2) (AID 1645885). For activity change, negative = inhibition: % is set by controls: 0 for no effect and ±100 for the full control effect. Note: nearly all actives have a fitted effect of over 25% in size. Note: potency is the fitted concentration of half-maximal effect.
Assay [5] addresses Rap guanine nucleotide exchange factor 3 (Homo sapiens) (UniProt O95398). Briefly: Counterscreen qHTS for antagonist of cAMP-regulated guanine nucleotide exchange factor 3 (EPAC1) (AID 1645888).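 Note: fluorescence loss as bound BODIPY-GDP is released from Rap1B; % of control where 0% means no effect.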 In a few lines:
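Rap1B-BODIPY-GDP 250 nM + GDP 50 uM; cpds 7-pt, final 9.74 nM–152 uM (activator mode) or from 7.32 nM upwards (inhibitor mode); RT; FI 480/540 nm at 5 and 30 min, then ± cAMP, reread.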
A general note: The purpose of a counterscreen is to sort out artefacts and off-target activity.

Sequence of Rap guanine nucleotide exchange factor 4 (Homo sapiens) (Q8WZA2 whole entry, looked up): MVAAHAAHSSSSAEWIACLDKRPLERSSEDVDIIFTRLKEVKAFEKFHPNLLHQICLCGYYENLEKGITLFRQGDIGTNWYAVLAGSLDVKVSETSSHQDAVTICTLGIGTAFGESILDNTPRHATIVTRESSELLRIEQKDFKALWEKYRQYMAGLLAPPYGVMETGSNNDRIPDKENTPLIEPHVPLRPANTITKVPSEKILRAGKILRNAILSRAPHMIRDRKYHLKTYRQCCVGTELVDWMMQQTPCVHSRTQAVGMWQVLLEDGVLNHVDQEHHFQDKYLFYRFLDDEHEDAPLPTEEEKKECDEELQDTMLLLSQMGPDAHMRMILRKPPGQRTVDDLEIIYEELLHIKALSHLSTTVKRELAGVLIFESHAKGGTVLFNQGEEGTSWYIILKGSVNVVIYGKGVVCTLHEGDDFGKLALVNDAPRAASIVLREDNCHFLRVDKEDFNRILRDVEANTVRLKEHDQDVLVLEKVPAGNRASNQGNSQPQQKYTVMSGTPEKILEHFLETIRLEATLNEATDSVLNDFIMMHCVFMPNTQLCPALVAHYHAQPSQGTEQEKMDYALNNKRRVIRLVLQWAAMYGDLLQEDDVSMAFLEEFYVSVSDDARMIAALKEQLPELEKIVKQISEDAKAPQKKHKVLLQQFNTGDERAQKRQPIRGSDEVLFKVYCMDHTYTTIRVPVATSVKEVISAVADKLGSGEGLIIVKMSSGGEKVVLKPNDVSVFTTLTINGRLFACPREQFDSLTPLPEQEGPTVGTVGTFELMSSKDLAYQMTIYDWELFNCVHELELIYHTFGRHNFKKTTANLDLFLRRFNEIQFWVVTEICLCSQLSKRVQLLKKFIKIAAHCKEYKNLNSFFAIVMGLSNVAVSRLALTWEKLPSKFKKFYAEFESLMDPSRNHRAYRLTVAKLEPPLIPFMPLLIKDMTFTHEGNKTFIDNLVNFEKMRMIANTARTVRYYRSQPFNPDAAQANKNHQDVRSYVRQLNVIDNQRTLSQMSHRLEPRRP
Sequence of Rap guanine nucleotide exchange factor 3 (Homo sapiens) (O95398 whole entry, looked up): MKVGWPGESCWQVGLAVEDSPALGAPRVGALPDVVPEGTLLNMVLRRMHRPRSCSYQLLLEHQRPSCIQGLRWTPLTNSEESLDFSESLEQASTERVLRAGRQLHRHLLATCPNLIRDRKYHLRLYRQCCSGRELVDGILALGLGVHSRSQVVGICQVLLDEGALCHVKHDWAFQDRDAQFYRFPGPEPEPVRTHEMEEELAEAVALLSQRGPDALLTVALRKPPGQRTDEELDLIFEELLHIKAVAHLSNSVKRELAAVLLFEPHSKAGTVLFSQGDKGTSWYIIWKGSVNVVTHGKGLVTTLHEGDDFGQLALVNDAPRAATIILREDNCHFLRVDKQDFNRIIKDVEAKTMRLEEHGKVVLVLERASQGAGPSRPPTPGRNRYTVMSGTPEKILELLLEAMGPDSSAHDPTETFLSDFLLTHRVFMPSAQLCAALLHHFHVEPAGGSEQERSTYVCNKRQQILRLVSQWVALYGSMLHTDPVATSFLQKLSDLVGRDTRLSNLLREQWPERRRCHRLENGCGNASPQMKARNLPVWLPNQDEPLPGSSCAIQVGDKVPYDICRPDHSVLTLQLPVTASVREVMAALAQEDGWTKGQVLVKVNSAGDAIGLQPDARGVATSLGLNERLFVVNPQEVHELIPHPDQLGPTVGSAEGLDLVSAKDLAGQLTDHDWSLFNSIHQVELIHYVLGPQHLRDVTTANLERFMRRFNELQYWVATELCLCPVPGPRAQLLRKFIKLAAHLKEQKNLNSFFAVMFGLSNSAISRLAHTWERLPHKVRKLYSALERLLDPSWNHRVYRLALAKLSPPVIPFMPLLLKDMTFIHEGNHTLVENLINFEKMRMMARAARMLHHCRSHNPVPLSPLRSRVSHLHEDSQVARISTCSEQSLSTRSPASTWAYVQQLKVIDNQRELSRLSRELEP

Take `COc1ccc(Br)cc1CN(C)C(=O)c1ccccc1OCc1c(C)noc1C`: the Potency entry in assay [1], in assay [2], in assay [3], in assay [4] and in assay [5] was “inactive” each time.
As to `CCOc1ncccc1C(=O)Nc1ccc(C)c(S(=O)(=O)N2CCCCCC2)c1`, the Potency entry in assay [1], in assay [2], in assay [3], in assay [4] and in assay [5] was “inactive” each time.
Consider `Cc1ccc(C(=O)c2cn(Cc3ccccc3)c3nc(C)ccc3c2=O)cc1`, for which the Potency entry in assay [1], in assay [2], in assay [3], in assay [4] and in assay [5] was “inactive” throughout.
As for `Cc1ccc(S(=O)(=O)N2CCCCC2c2cccnc2)c(C)c1C` (stereo not given), the Potency entry in assay [1], in assay [2] and in assay [4] was “inactive” in each case. Moreover, the activation in assay [3] was 14.9% [at 17.1 µM, percent relative to cAMP agonist control]. For the same compound, the activity change, negative = inhibition in assay [5] is 2.73% [at 30.8 µM].
Consider `N#CC1=C(N)SC(N)=C(C#N)C1c1cccc(Oc2ccccc2)c1`, for which the Potency in assay [1] was 67.5 µM (active). For the same compound, the Potency result in assay [2], in assay [3], in assay [4] and in assay [5] was “inactive” each time.
On to `Cc1ccc2nc3sc(C(=O)N4CCCc5ccccc54)c(N)c3cc2c1`, for which the Potency entry in assay [1], in assay [2] and in assay [4] was “inactive” each time. In addition, the activation in assay [3] was 4.98% [at 17.1 µM, percent relative to cAMP agonist control]. Besides, in assay [5], the activity change, negative = inhibition is -0.0356% [at 30.8 µM].
Turning to `CC(C)N1CCc2c(sc(NC(=O)c3ccc(S(=O)(=O)N4CCCCC4C)cc3)c2C(N)=O)C1` (stereo not given), in assay [1], the Potency is 89.1 µM (active). The Potency result in assay [2] and in assay [4] was “inactive” throughout. Also, the activation in assay [3] is 4.64% [at 17.1 µM, percent relative to cAMP agonist control]. Also, the activity change, negative = inhibition in assay [5] is 3.44% [at 30.8 µM].
Turning to `COC(=O)c1cc2oc(C)cc2n1Cc1ccc(Br)cc1F`, the Potency result in assay [1], in assay [2], in assay [3], in assay [4] and in assay [5] was “inactive” throughout.
Turning to `O=C1S/C(=C\c2ccc(N3CCOCC3)o2)C(=O)N1c1ccccc1`, the Potency entry in assay [1], in assay [2], in assay [3], in assay [4] and in assay [5] was “inactive” throughout.
`CC(C)OC(=O)/C(=C/c1ccc2c(c1)c1ccccc1n2C)NC(=O)c1ccccc1`: the Potency result in assay [1], in assay [2], in assay [3], in assay [4] and in assay [5] was “inactive” throughout.
`COc1ccc(S(=O)(=O)N2C(=O)/C(=C3\SC(N)=NC3=O)c3ccccc32)cc1`: the Potency result in assay [1], in assay [2], in assay [3], in assay [4] and in assay [5] was “inactive” each time.
Turning to `Cc1ccc(S(=O)(=O)Nc2ccccc2C=Nc2cccc(C)c2C)cc1`, the Potency entry in assay [1], in assay [2], in assay [3], in assay [4] and in assay [5] was “inactive” in each case.
`CCN(CC)C(=S)Oc1c(Cl)cccc1Cl`: the Potency entry in assay [1], in assay [2] and in assay [4] was “inactive” throughout. Moreover, the activation in assay [3] was 7.01% [at 17.1 µM, percent relative to cAMP agonist control]. The activity change, negative = inhibition in assay [5] was -19.4% [at 30.8 µM].
Regarding `COC(=O)CNc1cc(S(=O)(=O)N2CCCCC2)ccc1Oc1cccc(C)c1`, the Potency entry in assay [1], in assay [2], in assay [3], in assay [4] and in assay [5] was “inactive” each time.
Turning to `CC(C(=O)NC1CC(C)(C)NC(C)(C)C1)c1ccc([N+](=O)[O-])cc1` (stereo not given), the Potency entry in assay [1], in assay [2], in assay [3], in assay [4] and in assay [5] was “inactive” each time.
With `O=c1oc(-c2ccccc2NS(=O)(=O)c2ccccc2)nc2ccccc12`, the Potency entry in assay [1], in assay [2] and in assay [4] was “inactive” throughout. Also, the activation in assay [3] is 2.35% [at 17.1 µM, percent relative to cAMP agonist control]. Besides, the activity change, negative = inhibition in assay [5] was 2.74% [at 30.8 µM].
For the compound `Cc1cccc(Cn2cc(SCC(=O)Nc3nccs3)c3ccccc32)c1`, the Potency entry in assay [1], in assay [2], in assay [3], in assay [4] and in assay [5] was “inactive” throughout.
On to `O=C(c1ccco1)N(Cc1ccc([N+](=O)[O-])cc1)c1ccc(Cl)cc1`, for which the Potency result in assay [1], in assay [2], in assay [3], in assay [4] and in assay [5] was “inactive” in each case.
`Cc1nc2sc(C(c3cccs3)N3CCN(c4ccccc4)CC3)c(O)n2n1` (stereo not given): the Potency entry in assay [1], in assay [2], in assay [3], in assay [4] and in assay [5] was “inactive” each time.
On to `COc1ccccc1C(=O)NC(=O)COC(=O)C1CC1`, for which the Potency entry in assay [1], in assay [2], in assay [3], in assay [4] and in assay [5] was “inactive” each time.
For `CC1CCN(C(=O)CSc2nnc(CN3CCOCC3)n2-c2ccccc2)CC1`, the Potency entry in assay [1], in assay [2], in assay [3], in assay [4] and in assay [5] was “inactive” each time.
As to `CCOc1ccc(C(=O)Nc2ccc3c(c2)N(C(C)=O)CCC3)cc1OCC`, the Potency entry in assay [1], in assay [2], in assay [3], in assay [4] and in assay [5] was “inactive” each time.
On to `Cc1ccc(O)c(N=Cc2cc(Cc3ccccc3)cc([N+](=O)[O-])c2O)c1`, for which the Potency in assay [1] is 33.8 µM (active); in assay [4], 47.8 µM (active). For the same compound, the Potency result in assay [2], in assay [3] and in assay [5] was “inactive” in each case.
`CC(C)[C@H](NC(=O)NCCc1ccc(F)cc1)C(=O)O`: the Potency entry in assay [1], in assay [2] and in assay [4] was “inactive” each time. Also, the activation in assay [3] is 8.32% [at 17.1 µM, percent relative to cAMP agonist control]. Further, in assay [5], the activity change, negative = inhibition was -8.58% [at 30.8 µM].
On to `CCN(CCNC(=O)C1CCN(S(=O)(=O)c2cccc3cccnc23)CC1)c1ccccc1`, for which the Potency entry in assay [1], in assay [2], in assay [3], in assay [4] and in assay [5] was “inactive” throughout.
